Source: PubChem BioAssay AID1259350 (ICCB-Longwood Screening Facility, Harvard Medical School, 2017)
The list shows a part of the results. The source made the active and inactive calls.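 Rule for the calls: active = inhibition score of 15 or more, meaning 100 minus mean polarization as percent of control over three replicates; inactive = the rest.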

These molecules were tested against Guanine nucleotide-binding protein G(i) subunit alpha-3 (Rattus norvegicus) (UniProt P08753) (assay: GIV-Galphai3 interaction disruptors, retest – biochemical, fluorescence polarization, FITC-GIV peptide, rat Galphai3, confirmation (AID 1259350;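 note: lower mP means peptide displaced from Galphai3 so more inhibition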)). Settings: FITC-GIV peptide binding to Galphai3, fluorescence polarization; at 100 µM; hits give low values.
Sequence of Guanine nucleotide-binding protein G(i) subunit alpha-3 (Rattus norvegicus) (P08753 whole entry, looked up): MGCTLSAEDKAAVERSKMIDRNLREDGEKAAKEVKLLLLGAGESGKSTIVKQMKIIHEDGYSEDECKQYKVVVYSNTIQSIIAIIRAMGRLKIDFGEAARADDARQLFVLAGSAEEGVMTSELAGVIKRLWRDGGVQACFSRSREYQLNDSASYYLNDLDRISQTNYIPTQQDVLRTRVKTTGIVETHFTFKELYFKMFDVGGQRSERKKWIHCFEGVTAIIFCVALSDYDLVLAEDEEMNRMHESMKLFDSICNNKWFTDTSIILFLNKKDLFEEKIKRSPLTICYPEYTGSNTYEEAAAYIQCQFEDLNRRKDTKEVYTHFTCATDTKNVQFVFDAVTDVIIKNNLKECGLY

Fluorescence polarization, active:
CCC(=O)N1CCc2cc(N3CC(C(=O)N4CCN(C(C)C)CC4)CC3=O)ccc21 (centres undefined) 64.3 mP
CC(=O)Nc1ccc(Nc2c3c4c(cccc4[nH]c2=O)C(=O)c2ccccc2-3)cc1 39.3 mP
Cn1cccc1/C=C1\C(=O)NC(=S)N(c2ccccc2)C1=O 51.3 mP
CC1=NOC(=O)C1C(c1cccc(Br)c1)c1c(C)[nH]n(-c2ccccc2)c1=O (centres undefined) 37.2 mP
Cc1ccc(N2C(=O)/C(=C/c3ccc(OCC(=O)O)c(Br)c3)C(=O)NC2=S)cc1 60.7 mP
N#CSc1cc(SC#N)c(N)nc1N 25.2 mP
O=C(O)CCC(C(=O)O)N1C(=O)/C(=C\c2ccco2)SC1=S (centres undefined) 41.8 mP
Cc1ccc(NC(=O)c2nc[nH]c2C(=O)N2CCCCC2)c(C(=O)c2ccccc2)c1 54.4 mP
N#CC(C#N)=C(C#N)/C=C/n1c2ccccc2c2ccccc21 50.6 mP
O=C(O)c1cc(NS(=O)(=O)c2ccc3c(c2)CCCC3)cnc1N1CCOCC1 43 mP

Fluorescence polarization, inactive:
O=C(NN=c1c(=O)c2ccccc2c1=O)c1ccncc1 66.7 mP
COC(=O)Cn1nc2c(-c3nc(-c4ccc(Cl)cc4)no3)cccn2c1=O 83.1 mP
CC(=O)Oc1cccc2c1C(=O)C=CC2=O 73.2 mP
COc1ccccc1N1C(=O)/C(=C/c2ccc(Cl)cc2)C=C1c1ccccc1 77.8 mP
CCOC(=O)c1nc2cc(C)c(C)cc2nc1NC1CCCCC1 88.9 mP
CCOc1cc(/C=C2/C(=O)N(c3nn[nH]n3)N=C2C)cc(Cl)c1OCC 69.8 mP
CCOC(=O)C1=C(C)N(c2ccc(OC)cc2)C(=O)/C1=C\c1ccco1 77.8 mP
COc1ccc(Nc2cc(C(=O)NCCCN(C)c3ccccc3)c3ccccc3n2)c(OC)c1 84 mP
COc1ccccc1CNc1ncc2nc(-c3ccccc3)oc2n1 63.8 mP
COC1=C(N2CCOCC2)C(=O)c2ccccc2C1=O 68 mP
Cc1ccc(C(=O)N2CCc3cc(CNC(=O)c4ccc(Br)cc4)ccc32)cc1 85.2 mP
Cc1nn(-c2ccccc2)c2sc(-c3noc(-c4ccccc4F)n3)cc12 78.5 mP
O=C(O)c1c2ccccc2[nH]c2c1oc1cc(=O)ccc12 71.6 mP
COc1ccc(N=Nc2c(-c3ccc(OC)cc3)[nH]oc2=O)cc1 72.7 mP
